Shown are actives, neighbours in structure and some others; about 13% of the full set was active somewhere.
USP8 inh: inhibitors of human USP8 deubiquitinase; Ubiquitin carboxyl-terminal hydrolase 8 (Homo sapiens), P40818; purified USP8, Ub-rhodamine cleavage fluorescence, 30 min; inhibition, % at 20 µM; 47,000 tested, 4.2% active; AID 1645853, 2021
USP28 inh: inhibitors of human USP28 deubiquitinase; Ubiquitin carboxyl-terminal hydrolase 28 (Homo sapiens), Q96RU2; purified USP28, Ub-rhodamine cleavage fluorescence, 30 min; inhibition, % at 25 µM; 47,000 tested, 3% active; AID 1645857, 2021
USP17 block: inhibitors of human USP17 deubiquitinase; purified USP17, Ub-rhodamine cleavage fluorescence, 3 h; inhibition, % at 50 µM; 47,000 tested, 6.5% active; Ubiquitin carboxyl-terminal hydrolase 17-like protein 5 (Homo sapiens), A8MUK1
USP30 inh: inhibitors of human USP30 deubiquitinase; Ubiquitin carboxyl-terminal hydrolase 30 (Homo sapiens), Q70CQ3; purified USP30, Ub-rhodamine cleavage fluorescence; inhibition, % at 25 µM; 47,000 tested, 5.3% active; AID 1645860, 2021
USP10 block: inhibitors of human USP10 deubiquitinase | Ubiquitin carboxyl-terminal hydrolase 10 (Homo sapiens), Q14694 | purified USP10, Ub-rhodamine fluorescence, 60 min | inhibition, % at 20 µM | 47,000 tested, 1.1% active | AID 1645856, 2021
* = called active by the depositor; . = no result given. No stated cut-off is given here; in the data, active means inhibition above about 30%; inactive means the rest.

SMILES	USP8 inh	USP28 inh	USP17 block	USP30 inh	USP10 block
CCC(=O)CCCCC[C@@H]1NC(=O)[C@H]2CCCCN2C(=O)[C@H]([C@@H](C)CC)NC(=O)[C@H](Cc2cn(OC)c3ccccc23)NC1=O	-15.0	13.4	35.9*	-0.1	0.3
O=C1CSC(c2cccc([N+](=O)[O-])c2)c2c(n(C3CCCCCC3)[nH]c2=O)N1 (stereo not drawn)	39.7*	7.6	.	27.7	10.3
O=C1CSC(c2cccc([N+](=O)[O-])c2)c2c(n(C3CCCCC3)[nH]c2=O)N1 (stereo not drawn)	-45.8	-3.5	0.0	-11.2	4.3
Cc1cccc(OCC(=O)N2CCN(Cc3ccncc3)CC2)c1C	9.8	6.1	9.3	15.4	0.1
CCOc1ccc(C2SCC(=O)Nc3c2c(=O)[nH]n3C2CCCC2)cc1 (stereo not drawn)	23.4	8.0	11.7	19.2	2.2
CN1C(=O)[C@@]23CC4=CC=C[C@H](O)C4N2C(=O)[C@]1(CO)SS3 (stereo partly drawn)	-16.8	-12.7	-27.0	34.8*	-8.4
COc1cccc2c1NC(=O)C21CCN(C(=O)Nc2cccc(C)c2)CC1	4.8	0.0	53.6*	2.9	-0.6
CN1[C@@H]2Cc3ccccc3[C@H]1C[C@@H](NC(=O)Nc1ccccc1F)C2	4.9	1.3	7.0	18.7	3.0
CC(C)C12CN3CC(C(C)C)(CN(C1)C3c1ccccn1)C2O (stereo not drawn)	47.4*	19.5	39.2*	13.1	2.2
O=C1CSC(c2ccc3c(c2)OCO3)c2c(n(C3CCCC3)[nH]c2=O)N1 (stereo not drawn)	0.0	2.4	0.0	22.8	0.4
Cc1ccc(C2SCC(=O)Nc3c2c(=O)[nH]n3C2CCCCCC2)cc1 (stereo not drawn)	73.4*	9.2	18.9	29.5	14.8
Cc1nn(C2CCCC2)c2c1C(c1ccc3c(c1)OCO3)SCC(=O)N2 (stereo not drawn)	-160.4	8.7	-12.4	30.3*	2.6
C[C@@H]1CC[C@@]2(OC1)O[C@H]1C[C@H]3[C@@H]4CC=C5C[C@@H](O[C@@H]6O[C@@H](CO)[C@@H](O[C@@H]7O[C@@H](C)[C@H](O[C@@H]8O[C@@H](C)[C@H](O)[C@H](O)[C@H]8O)[C@H](O)[C@H]7O)[C@H](O)[C@@H]6O[C@@H]6O[C@@H](C)[C@H](O)[C@H](O)[C@H]6O)CC[C@]5(C)[C@H]4CC[C@]3(C)[C@H]1[C@@H]2C	2.6	38.0*	54.8*	96.0*	-2.5
COc1ccc(C2(CCNCc3ccc(Cl)cc3)CCOC(C)(C)C2)cc1 (stereo not drawn)	0.0	9.1	2.8	34.1*	-1.8
O=C1c2c(O)c(Cl)cc3c2[C@@]2(Oc4cc(Cl)c(O)c5c4[C@]3(O2)[C@@H]2O[C@@H]2C5=O)[C@@H]2O[C@H]12	53.9*	77.9*	75.9*	6.4	69.2*
COc1ccc2c(c1)OC1(CCCNC1)CNC2=O (stereo not drawn)	8.0	-6.5	0.0	5.5	3.2

Screening data (PubChem)
